Hit rate of the full screen: of about 2,100 compounds, about 1,100 (52%) were called active. Roughly 29% stayed inconclusive and do not appear here. Calls follow the shape of the dose curve; as a rule, active = well fitted inhibition curve with a large enough effect; inconclusive = small, poorly fitted or top-dose-only effect; inactive = no such curve, though single readings can be large or run the other way. The set was probably picked from earlier hits. This is one part of the list.
% is scaled to controls: 0 for no effect and ±100 for the full control effect; potency is read from the fitted curve at half-maximal effect.

The target of the experiment is DNA dC->dU-editing enzyme APOBEC-3F (Homo sapiens) (UniProt Q8IUX4). As to the kind of experiment: qHTS for inhibitors of Vif-A3F interactions: Cherry picks counterscreen. Also: nearly all actives have a fitted effect of over 65% in size. The conditions noted are these: HeLa A3F-eYFP/Vif cells, eYFP fluorescence, 24 h; series mostly up to 46.1 µM; activity, negative = inhibitor: at the top concentration. An excerpt: The recent discovery and characterization of host restriction factors, which provide a potent defense to invading retroviruses, has provided new targets for antiviral drug development. APOBEC3G (A3G) and APOBEC3F (A3F) are potent cytidine deaminases that block HIV-1 replication; HIV-1 expresses the Vif protein, which counteracts A3G and A3F by binding to them and inducing their proteasomal degradation. The Vif-A3G and Vif-A3F interactions provide two potential targets for development of small molecules which can interfere with the ability of Vif to degrade A3G or A3F. […] To identify inhibitors that can interfere with Vif mediated degradation of A3G and A3F, we have developed Hela cell lines that stably express A3G or A3F tagged with eYFP at the C-terminal end (A3G-eYFP or A3F-eYFP, respectively) and Vif. In the absence of an inhibitor, Vif induces degradation of A3G-eYFP and A3F-eYFP, and the cells are not fluorescent. In the presence of an inhibitor, it is expected that Vif will be unable to degrade A3G-eYFP and/or A3F-eYFP, resulting in an increase in yellow fluorescence. In this counterscreen assay, Vif A3F was screened against the cherry picks ordered from the MLSMR. NIH Chemical Genomics Center [NCGC] NIH Molecular Libraries Probe Centers Network [MLPCN] MLPCN Grant: MH093245 Assay Submitter (PI): Vinay Pathak, National Cancer Institute
DNA dC->dU-editing enzyme APOBEC-3F (Homo sapiens), sequence (Q8IUX4 whole entry, looked up): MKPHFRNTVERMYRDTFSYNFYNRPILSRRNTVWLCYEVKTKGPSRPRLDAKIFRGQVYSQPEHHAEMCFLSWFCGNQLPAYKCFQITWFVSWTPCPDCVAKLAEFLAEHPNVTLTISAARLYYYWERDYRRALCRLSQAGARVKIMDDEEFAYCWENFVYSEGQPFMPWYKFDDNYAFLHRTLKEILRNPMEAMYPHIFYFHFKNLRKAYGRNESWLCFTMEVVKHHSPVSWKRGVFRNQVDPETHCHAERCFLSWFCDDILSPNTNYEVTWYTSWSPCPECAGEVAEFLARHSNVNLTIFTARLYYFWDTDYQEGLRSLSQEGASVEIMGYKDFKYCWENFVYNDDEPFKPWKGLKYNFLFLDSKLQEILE
A3F-Vif cells were harvested from T225 flask and resuspended in phenol free OPTI-MEM medium with 5% FBS. Then 5 uL of 140,000 cells/mL resuspended cells was dispensed into each well of low base Aurora COC 1,536-well plates (black walled, clear bottom) using a Multidrop Combi dispenser. After overnight culture at 37 deg C with 5% CO2, a total of 23 nL of compounds at 5 selected concentrations from the NPC or positive control (2 mM stock of MG132) in DMSO was transferred to each well of the assay plate using a pintool (Kalypsys, San Diego, CA), and the plates were further incubated at 37 deg C with 5% CO2 for 24 hours. After that, the plates were measured on Acumen Explorer (TTP Lab Tech). The fluorescence was detected by 488 nm/Ex and […].
Background: qHTS replaces the single test concentration by a dilution series.
For the compound `CCOc1cc(C)nc(NCc2ccccc2)n1`, the “activity, negative = inhibitor” value was -25.2% [at 36.9 µM] (inactive). Regarding `COC(=O)COc1cccc2c(=O)n(CC(=O)NCc3ccccc3)ccc12`, the Potency is 4.44 µM (active). In the case of `O=C(Nc1ccccc1OC(=O)c1ccccc1)c1ccccc1`, the Potency was 15.8 µM (active). On the same count and under the same terms, in the case of `C=CCN1C=CC(=C/C=C(/C#N)C(=O)OCC)C=C1` it was 4.61 µM (active).

With `COc1ccc(C2CC(c3ccncc3)=NN2c2ccc(S(N)(=O)=O)cc2)cc1` (configuration not stated), the Potency was 20.6 µM (active).

Consider `Cc1c(=O)n(OCc2ccc(Cl)cc2)c2ccccc2[n+]1[O-]`, for which the “activity, negative = inhibitor” value is -16.2% [at 36.9 µM] (inactive).

On to `Oc1ccc(C2=NNC(=NCc3ccc4c(c3)OCO4)SC2)c(O)c1`, for which the Potency was 4.98 µM (active).

On to `CCCN(C(=O)CSc1n[nH]c(-c2ccc(OC)cc2)n1)c1c(N)n(Cc2ccccc2)c(=O)[nH]c1=O`, for which the “activity, negative = inhibitor” value is -7.52% (inactive).

In the case of `Cc1ccccc1NC(=O)CSC1=C(C#N)C(c2ccsc2)CC(=O)N1` (configuration not stated), the “activity, negative = inhibitor” value is -26.6% [at 36.9 µM] (inactive).

Regarding `COc1ccc(C2=CC(c3ccc(N(C)C)cc3)n3nnnc3N2)cc1` (configuration not stated), the Potency was 16.4 µM (active). Turning to `CCN(CC)c1ccc(/C=C(/C#N)c2nc3ccccc3[nH]2)c(OC(C)C)c1`, the Potency is 0.366 µM (active). Take `CCOC(=O)N1CCN(/C=C(\C#N)c2nc3ccccc3s2)CC1`: the Potency was 18.4 µM (active). On to `COc1ccc(C(=O)/C=C/Nc2ccc([N+](=O)[O-])cc2C)c(OC)c1`, for which the Potency is 18.4 µM (active).

With `Cc1cc(NC(=O)/C(C#N)=C\c2ccc(-c3ccc(SC(F)F)cc3)o2)n(-c2ccccc2)n1`, the Potency was 8.2 µM (active). The same measure, in the same setting: in the case of `O=C1/C(=C\c2cc([N+](=O)[O-])ccc2O)SC(=S)N1Cc1ccc(Cl)cc1` it was 9.2 µM (active). Turning to `COc1ccccc1NS(=O)(=O)c1cc([N+](=O)[O-])ccc1N/N=C/c1c[nH]c2ccccc12`, the Potency was 13 µM (active).

`CC(=O)c1sc(N/N=C\c2c(O)ccc3ccccc23)nc1C`: the Potency is 14 µM (active).

Take `Cc1cc(C)c(C(=O)N(CCN(C)C)CC2CCCN(Cc3ccccc3F)C2)o1` (configuration not stated): the “activity, negative = inhibitor” value is -1.53% (inactive). On to `COc1ccc(Cl)cc1NC(=O)CN(C)CC(=O)Nc1ccccc1N1CCOCC1`, for which the Potency was 3.53 µM (active). The same measure, in the same setting: for `Cc1cc(NC(=O)NC(=O)c2ccccc2NC(=O)C(C)N)ccc1Oc1ncc(Br)cn1` (configuration not stated) the value was 3.14 µM (active). As for `CC(CC(=O)Nc1ccc2c(c1)c(=O)n(C)n2-c1ccccc1F)c1ccccc1` (configuration not stated), the Potency is 12.5 µM (active).

In the case of `Cc1nc(SCC(=O)c2ccccc2)c(C#N)c(-c2ccco2)c1C(=O)NCc1ccco1`, the “activity, negative = inhibitor” value was -16.1% [at 36.9 µM] (inactive). As for `CN1C2CCC1/C(=C/c1cccn1C)C(=O)/C2=C\c1cccn1C`, the Potency is 18.4 µM (active). Regarding `CC(C)CCNC(=O)c1ccc2c(c1)NC(=O)C(CS(=O)(=O)Cc1cccc(Br)c1)N2` (configuration not stated), the “activity, negative = inhibitor” value was -23.1% (inactive). Regarding `Cn1cc(/C=C2\SC(=S)N(NC(=O)c3cccc(Cl)c3)C2=O)c2ccccc21`, the Potency was 16.4 µM (active). Same read-out and setting: in the case of `O=C(Cn1cnc2c(cnn2-c2ccc(F)cc2)c1=O)NCc1ccco1` it was 9.94 µM (active); in that of `O=C(Cn1ncc(Cl)c(Cl)c1=O)Nc1ccc2c(c1)OCO2`, 15.8 µM (active). Regarding `NNC(=S)Nc1c(F)cc(F)cc1Br`, the “activity, negative = inhibitor” value was -2.67% (inactive). Take `COc1cccc2sc(Nc3nc(-c4cc5ccccc5oc4=O)cs3)nc12`: the Potency was 3.14 µM (active).

Turning to `CC[n+]1c(/C=C/Nc2ccccc2)oc2ccc(OC)cc21`, the Potency is 16.4 µM (active).

Turning to `CCOC(=O)c1c(NC(=O)CSc2nc3ccc(OC)cc3[nH]2)sc2c1CC(C)(C)NC2(C)C`, the “activity, negative = inhibitor” value was -11.3% (inactive). Consider `N#CC(C#N)=C1C=C2C=C(N3CCOCC3)CCC2CC1` (configuration not stated), for which the “activity, negative = inhibitor” value was 24.4% (inactive).

Consider `O=C1c2ccccc2C(=O)c2cc(N3CCCCC3)ccc21`, for which the Potency was 7.04 µM (active). `CC(/C=N/NC(=O)c1cc(-c2ccccc2)nc2ccccc12)=C\c1ccco1`: the Potency was 3.14 µM (active). Consider `O=C(NC(=S)N1CCN(C2CCCCC2)CC1)c1ccccc1`, for which the “activity, negative = inhibitor” value was -3.42% (inactive). With `CNC(=S)N/N=C(\C)c1ccc(Cl)s1`, the “activity, negative = inhibitor” value is 3.84% (inactive).

For `CC(=O)N1CCc2nc3sc(C(=O)c4ccc(F)cc4)c(N)c3c(C(F)(F)F)c2C1`, the Potency was 18.4 µM (active). For `COc1cc(CNCCSc2nnnn2C)ccc1OCc1c(F)cccc1Cl`, the “activity, negative = inhibitor” value was 4.43% (inactive). For the compound `CN1C2=CC=CC=CC2=[N+](C)C12C([N+](=O)[O-])=CC(=[N+]([O-])[O-])C=C2[N+](=O)[O-]` (configuration not stated), the Potency was 12.5 µM (active).

`O=C(NCc1cc(C(F)(F)F)ccc1Cl)c1cccc2c1C(=O)c1ccc(N3CCC(Cc4ccccc4)CC3)cc1S2(=O)=O`: the Potency is 14 µM (active). `CCOC(=O)c1ccc(NC(=S)Nc2cccc(C)n2)cc1`: the “activity, negative = inhibitor” value was -17.8% (inactive). Take `CC(C)COc1ccc(C(=O)N/C(=C/c2cccc([N+](=O)[O-])c2)C(=O)O)cc1`: the “activity, negative = inhibitor” value is -5.47% [at 36.9 µM] (inactive). Regarding `O=[N+]([O-])c1ccc(/C=C/C2=NN(c3ccccc3)C(c3ccco3)C2)o1` (configuration not stated), the Potency is 5.17 µM (active). With `C/C(=N\Nc1nccnc1Cl)c1ccc(Cl)c(Cl)c1`, the “activity, negative = inhibitor” value is -1.06% (inactive). With `CCOc1ccc(CNC(=O)c2ccccc2NC(=O)c2nsc3ccccc23)cc1`, the Potency was 16.4 µM (active). As for `Cc1ccc(/C=C/c2ccc(N(C)C)cc2)[n+](C)c1`, the Potency is 15.8 µM (active). Regarding `S=C(NCc1ccco1)Nc1ccc(Cl)cn1`, the “activity, negative = inhibitor” value is 6.55% (inactive).

Values taken from PubChem BioAssay AID651815 (National Center for Advancing Translational Sciences (NCATS), 2012).
